Common to all, as to test: yeast three-hybrid, YBZ-1, SC-Leu-His + 0.5 mM 3-AT, 4 days
Conditions in all cases: tags: N-Gal4 AD-HA kept; label: inside an RPR1-promoter hybrid RNA with tandem MS2 sites; ssRNA

For one experiment, the target named is PUM1 PUF domain R1-RQS (Homo sapiens, UniProt Q14671 828-1176, S863R;R864Q;Q867S). An outline of the steps:
(§1)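 Matching RNA elements and Pumilio-1 PUF domain libraries, randomized at the three base-contacting residues of every repeat, were co-expressed from a centromeric plasmid in strain YBZ-1 (LexA–MS2 coat fusion, HIS3 reporter). The repeat regions were PCR-amplified and Illumina-sequenced from cells grown four days on SC-Leu (input) or SC-Leu-His + 0.5 mM 3-AT (selection). The interaction score is the log change in variant frequency from input to selection. It is computed in log2, with a pseudocount of 1 for absent variants.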

The next experiment has as its target PUM1 PUF domain R1-GKK (Homo sapiens, UniProt Q14671 828-1176, S863G;R864K;Q867K). The gist of the method:
as §1

The target of another experiment is PUM1 PUF domain R3-IYR (Homo sapiens, UniProt Q14671 828-1176, C935I;R936Y;Q939R). The gist of the method: as §1
In a further experiment the target is PUM1 PUF domain R3-CRL (Homo sapiens, UniProt Q14671 828-1176, Q939L). The gist of the method: as §1
In another experiment the target is PUM1 PUF domain R3-IRG (Homo sapiens, UniProt Q14671 828-1176, C935I;Q939G). An outline of the steps:
as §1

A further experiment concerns the target T1, PUM1 PUF domain R6-MYV (Homo sapiens, UniProt Q14671 828-1176, N1043M;Q1047V).
T1 sequence: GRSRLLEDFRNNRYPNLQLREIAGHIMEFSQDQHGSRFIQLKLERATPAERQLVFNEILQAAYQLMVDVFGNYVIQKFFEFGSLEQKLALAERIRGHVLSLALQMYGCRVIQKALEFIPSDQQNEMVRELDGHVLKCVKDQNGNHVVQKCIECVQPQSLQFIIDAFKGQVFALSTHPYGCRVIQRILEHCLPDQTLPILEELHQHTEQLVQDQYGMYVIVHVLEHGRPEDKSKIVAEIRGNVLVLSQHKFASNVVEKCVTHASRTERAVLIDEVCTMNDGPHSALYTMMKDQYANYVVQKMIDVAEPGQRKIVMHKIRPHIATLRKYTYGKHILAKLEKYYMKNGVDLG
An outline of the steps:
as §1

In a further experiment the target is PUM1 PUF domain R8-PWT (Homo sapiens, UniProt Q14671 828-1176, N1122P;Y1123W;Q1126T). The gist of the method: as §1
The target in the next experiment is PUM1 PUF domain R3-LFI (Homo sapiens, UniProt Q14671 828-1176, C935L;R936F;Q939I). An outline of the steps:
as §1

For another experiment, the target named is T2, PUM1 PUF domain R6-YWR (Homo sapiens, UniProt Q14671 828-1176, N1043Y;Y1044W;Q1047R).
T2 sequence: T1 sequence with M216Y, Y217W, V220R
The gist of the method:
as §1

A further experiment addresses PUM1 PUF domain R5-QMW (Homo sapiens, UniProt Q14671 828-1176, C1007Q;R1008M;Q1011W). An outline of the steps: as §1

Here are results for nine sequences from publication PMC8384837, “Expanding the binding specificity for RNA recognition by a PUF domain”.

Residue numbers refer to the chain shown, from its start.

Chain of PUM1 PUF domain R5-QMW (Q14671 828-1176 C1007Q/R1008M/Q1011W): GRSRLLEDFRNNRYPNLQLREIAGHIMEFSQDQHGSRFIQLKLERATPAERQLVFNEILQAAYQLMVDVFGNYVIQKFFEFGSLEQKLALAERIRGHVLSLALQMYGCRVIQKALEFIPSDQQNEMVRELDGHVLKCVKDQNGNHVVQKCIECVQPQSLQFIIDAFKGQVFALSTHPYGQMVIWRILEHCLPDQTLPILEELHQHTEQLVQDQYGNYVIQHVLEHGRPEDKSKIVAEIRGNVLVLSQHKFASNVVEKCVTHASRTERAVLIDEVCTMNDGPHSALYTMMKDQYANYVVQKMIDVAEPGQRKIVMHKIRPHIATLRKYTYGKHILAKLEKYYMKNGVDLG
Chain of PUM1 PUF domain R1-RQS (Q14671 828-1176 S863R/R864Q/Q867S): as the sequence (Q14671 828-1176 C1007Q/R1008M/Q1011W) above, with S36R, R37Q, Q40S, Q180C, M181R, W184Q counted along it

For “GGCUAGAACUAGUGGAUCCCCCGGCGCCCGGCGGCUCGAGCCCGGGUAAGUGUAAAUUGUCUGCAUGCCGCCGGGCGCCAUGCCUGCAGGUCGACUCUAGAAAACAUG”, the binding signal in the experiment with PUM1 PUF domain R1-RQS is 3.04 log2 enrichment (interaction score); in the experiment with PUM1 PUF domain R1-GKK it was 5.09 log2 enrichment (interaction score).

On to “GGCUAGAACUAGUGGAUCCCCCGGCGCCCGGCGGCUCGAGCCCGGGUAAGUGUAAGUAGUCUGCAUGCCGCCGGGCGCCAUGCCUGCAGGUCGACUCUAGAAAACAUG”, for which the binding signal in the experiment with PUM1 PUF domain R3-IYR was 5.62 log2 enrichment (interaction score); with PUM1 PUF domain R3-CRL it was 0.83 log2 enrichment (interaction score); with PUM1 PUF domain R3-IRG it was 3.97 log2 enrichment (interaction score).

Consider “GGCUAGAACUAGUGGAUCCCCCGGCGCCCGGCGGCUCGAGCCCGGGUAAGUGUAAAUAGUCUGCAUGCCGCCGGGCGCCAUGCCUGCAGGUCGACUCUAGAAAACAUG”, for which the binding signal was 2.31 log2 enrichment (interaction score) with PUM1 PUF domain R6-MYV; 4.02 log2 enrichment (interaction score) with PUM1 PUF domain R3-IYR; 1.25 log2 enrichment (interaction score) with PUM1 PUF domain R8-PWT; 2.25 log2 enrichment (interaction score) with PUM1 PUF domain R3-CRL; 3.78 log2 enrichment (interaction score) with PUM1 PUF domain R3-LFI; 5.79 log2 enrichment (interaction score) with PUM1 PUF domain R6-YWR.

With “GGCUAGAACUAGUGGAUCCCCCGGCGCCCGGCGGCUCGAGCCCGGGUAAGCGUAAAUAGUCUGCAUGCCGCCGGGCGCCAUGCCUGCAGGUCGACUCUAGAAAACAUG”, the binding signal with PUM1 PUF domain R8-PWT was 3.16 log2 enrichment (interaction score).

In the case of “GGCUAGAACUAGUGGAUCCCCCGGCGCCCGGCGGCUCGAGCCCGGGUAAGUGUUAAUAGUCUGCAUGCCGCCGGGCGCCAUGCCUGCAGGUCGACUCUAGAAAACAUG”, the binding signal with PUM1 PUF domain R5-QMW was 0.66 log2 enrichment (interaction score).

For “GGCUAGAACUAGUGGAUCCCCCGGCGCCCGGCGGCUCGAGCCCGGGUAAGUGUAAUUAGUCUGCAUGCCGCCGGGCGCCAUGCCUGCAGGUCGACUCUAGAAAACAUG”, the binding signal with PUM1 PUF domain R3-CRL was 1.88 log2 enrichment (interaction score); in the experiment with PUM1 PUF domain R3-IRG, 0.44 log2 enrichment (interaction score).

In the case of “GGCUAGAACUAGUGGAUCCCCCGGCGCCCGGCGGCUCGAGCCCGGGUAAGUGUAAAUGGUCUGCAUGCCGCCGGGCGCCAUGCCUGCAGGUCGACUCUAGAAAACAUG”, the binding signal with PUM1 PUF domain R1-GKK was 3.39 log2 enrichment (interaction score).

For “GGCUAGAACUAGUGGAUCCCCCGGCGCCCGGCGGCUCGAGCCCGGGUAAGUGUGAAUAGUCUGCAUGCCGCCGGGCGCCAUGCCUGCAGGUCGACUCUAGAAAACAUG”, in the experiment with PUM1 PUF domain R5-QMW, the binding signal was 2.85 log2 enrichment (interaction score).

As to “GGCUAGAACUAGUGGAUCCCCCGGCGCCCGGCGGCUCGAGCCCGGGUAAGUGAAAAUAGUCUGCAUGCCGCCGGGCGCCAUGCCUGCAGGUCGACUCUAGAAAACAUG”, the binding signal in the experiment with PUM1 PUF domain R6-YWR was 6.63 log2 enrichment (interaction score).
